RE007 growth inh = less growth of the S. pombe RE007 Vpr strain; S. pombe RE007 Vpr strain, BacTiter-Glo ATP luminescence, 24 h; Potency, µM (doses to about 92.2 µM), for inactives: at the highest dose activity change, negative = less growth, hits mostly inhibitors; 360,000 tested, 0.21% active; AID 651644; active = well fitted falling curve with a large enough effect; inconclusive = small, poorly fitted or top-dose-only effect; inactive = no such curve, though single readings can be large or run the other way; note: % is set by controls: 0 for no effect and ±100 for the full control effect; nearly all actives have a fitted effect of over 50% in size
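Fission yeast strain RE007, carrying one chromosomally integrated HIV-1 vpr copy, was seeded at OD 0.01 in PMG+AL medium with 23 nL pinned compound. After 24 h at 30 °C and 99% humidity, viability was read by BacTiter-Glo luminescence.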
Pf growth 96h = inhibits malaria parasite growth, 96 h | P. falciparum luciferase reporter growth, 96 h | Potency, µM (doses to about 28.7 µM), for the others: top-dose activity change, negative = inhibition, most hits filed as inhibitors | 320,000 tested, 6.9% active; active = well fitted inhibition curve with a large enough effect; inconclusive = small, poorly fitted or top-dose-only effect, or another doubt; inactive = no such curve, though single readings can be large or run the other way; note: % is set by controls: 0 for no effect and ±100 for the full control effect
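Parasite growth measured via integrated firefly luciferase reporter in P. falciparum. Infected erythrocytes at 2% hematocrit, 0.05% parasitemia final were treated 96 hours at 37 C under 5% CO2, and luminescence was read.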
NS1 function inh = influenza NS1 inhibition; Potency, µM (doses to about 46.1 µM), for inactives: at the highest dose activity, positive = more growth; 270,000 tested, 0.4% active; note: actives are rising curves; nearly all actives have a fitted effect of over 50% in size
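S. cerevisiae expressing influenza A NS1, grown in glucose, washed, then diluted 1:100 into pH 6.0 -URA galactose medium with 23 nl compound. Growth recovery read as OD600; NS1-free strain serves as control.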
Pf growth 48h = inhibits P. falciparum growth in the first generation, 48 h | Potency, µM (series often up to 28.7 µM), for the others: at the top dose activity change, negative = inhibition, most hits filed as inhibitors | 310,000 tested, 5.9% active | P. falciparum luciferase growth in erythrocytes, 48 h; active = well fitted inhibition curve with a large enough effect; inconclusive = small, poorly fitted or top-dose-only effect, or another doubt; inactive = no such curve, though single readings can be large or run the other way; note: % is set by controls: 0 for no effect and ±100 for the full control effect
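In quantitative HTS format, infected erythrocytes bearing luciferase-reporter parasites were treated for a single generation at 37 C. Luminescence after adding detection reagent served as the growth measure.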
SARS PLP yeast = SARS-CoV PLP inhibition in yeast | 330,000 tested, 0.19% active | Potency, µM (titrated, usually from 32.9 µM), for the others: at the highest dose activity, positive = growth rescue, actives largely listed as activators | S. cerevisiae expressing SARS-CoV PLpro, growth rescue; note: 0% is about no effect; nearly all actives have a fitted effect of over 55% in size
* = called active by the depositor; ? = inconclusive; . = not tested or not shown; [ ] = another dose, or the depositor's remark. Most compounds without a hit are left out; they make up all but 9.5% or so of the library. Unless noted, calls come from the whole dose curve. Potency is the fitted concentration of half-maximal effect.

SMILES | RE007 growth inh | Pf growth 96h | NS1 function inh | Pf growth 48h | SARS PLP yeast
O=C(CSc1nc2ccccc2s1)Nc1cc(S(=O)(=O)N2CCOCC2)ccc1O | 14.9% | ? | 2.5% | 15.6% | 12.6µM*
CCc1ccc(C(=O)COC(=O)c2cccnc2Cl)cc1 | -5.8% | 46.7% | -8.6% | 38.8% | -1.3%
[O-]/C(=C(\C(=S)Nc1ccc(Cl)cc1)[n+]1ccccc1)c1ccc(OC(F)F)cc1 | -23.5% | -4.5% | . | 10.4µM* | 1.9%
O=C(NC12CC3CC(CC(C3)C1)C2)c1c(Cl)cccc1Cl | -19.1% | 0.0% | -1.5% | 0.3% | 4.3%
CCCCSc1nnc(-c2ccc(OC)cc2)n1C | -14.1% | 13.1µM* | -8.1% | -2.8% | -17.3%
CC(=O)N1c2ccccc2Sc2ccccc21 | 4.8% | ? | 14.1% | 0.0% | -4.8%
O=C(CN1C(=O)NC2(CCCCCCC2)C1=O)Nc1cccc(Br)c1 | -0.5% | . | . | . | -1.9%
O=C(OCc1cn([C@@H]2CN(C(=O)C3CCCCC3)[C@@H](c3ccc(Cl)cc3)C[C@H]2O)nn1)c1ccccc1 | 1.5% | . | . | . | .
O=C1CSC(c2cn(-c3ccccc3)nc2-c2ccc3c(c2)OCCO3)N1CCN1CCOCC1 (stereo unspecified) | -2.5% | 1.7% | -16.8% | 8.28µM* | -2.6%
Cc1ccc(-n2c(C)cc(C(=O)OCC(=O)N(CC(C)C)C3CCS(=O)(=O)C3)c2C)cc1 (stereo unspecified) | 8.4% | 58.1% | 2.8% | -90.8% | 10.2%
CC(=O)Nc1ccc(NC(=O)CN(c2ccc(F)cc2)S(=O)(=O)c2ccc3c(c2)OCCO3)cc1 | 10.3% | 8.28µM* | 0.1% | . | 3.4%
C=CCNCC(=O)Nc1sc2c(c1C(=O)Nc1ccc(OC)cc1OC)CCC2 | 4.6% | 32.5% | 2.1% | 11.7µM* | 0.5%
COc1ccccc1C1=NN(C(=O)c2ccccc2)C(c2ccc(Br)cc2)C1 (stereo unspecified) | 2.6% | 4.1% | -0.9% | 3.7µM* | 0.7%
COC(=O)N/N=C/c1ccc([N+](=O)[O-])s1 | . | 8.28µM* | -60.9% | 14.7µM* | -38.4%
Cc1cc(C)cc(N2C(=O)NC(=O)/C(=C/c3cccn3-c3ccc(Cl)cc3)C2=O)c1 | 8.6% | 42.7% | 5.9% | 17.4% | -38.7%
CCN(CC)CCOC(=O)c1ccc(N/C=C(/C#N)c2nc(-c3ccc(OC)cc3)cs2)cc1 | 0.1% | ? | 9.6% | ? | 1.6%
C/C(=N\NC(=O)C1CC1)c1ccc(C(C)(C)C)cc1 | 8.1% | 0.0% | 3.0% | ? | 2.0%
Cc1ccc(-c2csc(=Nc3cccnc3)n2CCCN2CCCC2=O)cc1C | 7.3% | 11.7µM* | -30.7% | ? | 4.2%
Cc1ccc(S(=O)(=O)N2CCCC2CNC(=O)c2ccc(F)c(F)c2)cc1 (stereo unspecified) | 5.9% | ? | . | 10.4µM* | -0.7%
CCN(CC)CCOC(=O)c1ccc(N/C=C(/C#N)c2nc(-c3ccc4c(c3)OCO4)cs2)cc1 | -6.4% | 1.31µM* | 19.1% | 1.04µM* | 3.0%
Cc1onc(-c2ccccc2Cl)c1C(=O)O/N=C(\N)c1ccc([N+](=O)[O-])o1 | -19.8% | 14.7µM* | -8.1% | 3.7µM* | -6.6%
OC(CNCc1ccc(F)cc1)(c1ccccc1)c1ccc(F)cc1 (stereo unspecified) | 0.9% | 1.65µM* | 4.3% | 2.62µM* | 5.1%
CC(C)(N=NC(C)(C)C1=NCCN1)C1=NCCN1 | . | . | 3.5% | . | .
COC(=O)N1C(=O)[C@](Cc2ccccc2)(c2ccccc2)N1C(=O)OC | 1.6% | 30.7% | 14.2% | 32.5% | -1.3%
O=C(CNc1ccc(Br)cc1)Nc1ccc(S(=O)(=O)N2CCCC2)cc1 | -17.4% | 11.7µM* | . | 9.28µM* | 0.9%
SMILES | RE007 growth inh | Pf growth 96h | NS1 function inh | Pf growth 48h | SARS PLP yeast
CC(C)(C)C(=O)N1CCN(c2ccc3c(c2)C2CC3CCN2C(=O)OCc2ccccc2)CC1 (stereo unspecified) | 4.8% | . | . | . | .
COc1nc(NCC(C)C)nc(Oc2ccc(OCc3ccccc3)nn2)n1 | 1.4% | 2.6% | -15.8% | 0.37µM* | 10.0%
Cc1ccc2nc(N3CCC(C(=O)O)CC3)nc(-c3ccccc3)c2c1 | -20.2% | 14.9% | -117.1% | 12.0% | -10.2%
CCCCC1CCc2[nH]nc(C(=O)O)c2C1 (stereo unspecified) | 5.4% | ? | . | ? | 2.2%
CC1CCN(C(=O)COC(=O)CSc2ccc(C(N)=O)cc2[N+](=O)[O-])CC1 | -13.7% | 8.0% | . | 4.7% | 13.7%
Cc1ccc(NC(=O)[C@H](Cc2c[nH]c3ccccc23)NC(=O)[C@@H]2Cc3ccccc3CN2)c(C)c1 | 1.5% | ? | 8.7% | ? | 10.8%
O=C(O)C1C2CCC(C2)C1C(=O)NCCc1ccccc1 (stereo unspecified) | 3.2% | 38.4% | 3.6% | 18.6% | 0.0%
CC1CN(C(=O)CCC(=O)NCc2ccccc2Cl)c2ccccc2S1 (stereo unspecified) | 9.9% | 8.28µM* | -3.3% | -9.2% | -1.5%
COc1cccc(NC(=O)CN(C)C(=O)CSc2nc(C)cc(C)n2)c1 | -18.7% | ? | . | -28.0% | 1.7%
Cc1ccc(S(=O)(=O)N2CCC(C(=O)Nc3cc(C(F)(F)F)ccc3N3CCOCC3)CC2)cc1C | 2.2% | 9.28µM* | . | ? | -5.2%
COc1ccc(CCCc2nnc(SCC(=O)Nc3nc(C)cs3)n2C)cc1 | -15.3% | . | 3.1% | 10.4µM* | 0.7%
O=C(N[C@@H]1CC[C@@H](CCNC(=O)C2CCOCC2)O[C@@H]1CO)c1ccncc1 | 6.8% | . | . | . | .
Cc1coc2c(C)c3oc(=O)c(CCC(=O)NCCCn4ccnc4)c(C)c3cc12 | -26.3% | ? | 2.2% | 10.4µM* | -14.5%
CC(C)Oc1ccc(CNC(=O)CCC(=O)N2CC(C)Sc3ccccc32)cc1 (stereo unspecified) | 5.1% | 4.0% | -14.6% | ? | -1.2%
O=C(Nc1ccc(NC(=O)C2CCCCC2)nc1)c1cccc(F)c1 | -2.0% | 1.7% | 1.7% | ? | 15.3%
CCNC(=O)C1(C)CCCN(C(=O)c2cccnc2Oc2ccccc2)C1 (stereo unspecified) | 4.3% | . | . | . | .
O=C(NCCC(=O)N1CCCCCCC1)c1ccc(Br)cc1 | -1.1% | 10.4µM* | . | 13.1µM* | -0.4%
N#CC1=C(N)Oc2c(ccc3ccccc23)C1c1ccsc1 (stereo unspecified) | 1.8% | 225.1% | 0.7% | 48.0% | -13.3%
CCCN(CCC)CC(O)Cn1cc(/C=C/C(=O)c2cccs2)c2ccccc21 (stereo unspecified) | 0.5% | 2.4% | 4.6% | 7.38µM* | -7.6%
Cc1ccc([C@@H]2CC(=O)[C@@H]3CN(S(=O)(=O)c4ccc(C)cc4)[C@H](c4cccc(Cl)c4)C[C@@H]3N2S(=O)(=O)c2ccc(Cl)cc2)cc1 | 3.0% | . | . | . | .
O=c1cnc2ccccc2n1Cc1ccccc1 | 21.1% | . | . | . | .
COc1ccc(C)cc1-n1c(N)c(C#N)c(C#N)c1-c1ccc(OC)c(OC)c1OC | 5.6% | 50.0% | -2.0% | 11.7µM* | 3.7%

Screening data deposited in PubChem BioAssay by National Center for Advancing Translational Sciences (NCATS).
